# Measured values reported in PubChem BioAssay (Tox21).
# Values joined by “and” are separate entries in the source; they are usually repeats but may differ in a detail not shown here. Identical values can stand only once. Records with an inconclusive call do not appear. Where a call stands in place of a potency, no number is given. Active and inactive are the calls of the source. Unless noted, calls follow the shape of the dose curve; as a rule, active = well fitted curve in the direction sought with a large enough effect in the repeat runs; inconclusive = weak or mixed curves; inactive = no such curve, though single readings can be large; an effect the other way counts as inactive or inconclusive.
# Columns and labels:
# [1] = qHTS assay to identify small molecule antagonists of the thyroid receptor (TR) signaling pathway (AID 743065); also: nearly all actives have a fitted effect of over 55% in size; also: potency is read from the fitted curve at half-maximal effect
# How it was run: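 GH3.TRE-Luc rat pituitary cells carrying two TR response elements driving luciferase were plated for 4 h, given compound plus 1 nM T3 (final), and incubated 23.5 h at 37 C. ONE-Glo luminescence measured reporter inhibition; CellTiter-Fluor fluorescence tracked cytotoxicity.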
# [2] = tested on: thyroid hormone receptor (rat, GH3 cells); experiment: qHTS assay to identify small molecule agonists of the thyroid receptor (TR) signaling pathway (AID 743066; calls by dose curve)
# [3] = qHTS assay to identify small molecule antagonists of the estrogen receptor alpha (ER-alpha) signaling pathway - cell viability counter screen (AID 743074; calls by dose curve;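 also: HEK293 cells carrying ER-alpha-UAS-bla reporter stimulated with 17beta-estradiol; nearly all actives have a fitted effect of over 45% in size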)
# [4] = qHTS assay to identify small molecule antagonists of the estrogen receptor alpha (ER-alpha) signaling pathway using the BG1 cell line - cell viability counter screen (AID 743081);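 also: compound given together with 17beta-estradiol as the ER stimulus; nearly all actives have a fitted effect of over 45% in size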
# Aromatase (Homo sapiens) = Aromatase (Homo sapiens) (UniProt P11511); experiment: qHTS assay to identify aromatase inhibitors (AID 743083); also: nearly all actives have a fitted effect of over 55% in size; also: potency is read from the fitted curve at half-maximal effect
# Chain of Aromatase (Homo sapiens) (P11511 whole entry, looked up): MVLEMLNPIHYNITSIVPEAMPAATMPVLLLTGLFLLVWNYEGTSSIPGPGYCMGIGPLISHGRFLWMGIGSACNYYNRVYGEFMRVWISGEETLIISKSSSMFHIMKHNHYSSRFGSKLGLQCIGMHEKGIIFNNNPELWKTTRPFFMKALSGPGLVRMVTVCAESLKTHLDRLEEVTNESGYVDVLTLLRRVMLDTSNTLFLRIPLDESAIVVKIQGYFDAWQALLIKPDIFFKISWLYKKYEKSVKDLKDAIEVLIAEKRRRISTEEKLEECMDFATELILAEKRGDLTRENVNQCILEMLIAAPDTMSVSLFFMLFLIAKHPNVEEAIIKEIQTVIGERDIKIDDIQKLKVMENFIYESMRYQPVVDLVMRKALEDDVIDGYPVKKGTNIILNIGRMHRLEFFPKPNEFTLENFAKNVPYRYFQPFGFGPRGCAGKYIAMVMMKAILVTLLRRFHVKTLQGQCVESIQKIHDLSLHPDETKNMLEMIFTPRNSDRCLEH
# [5] = qHTS assay to identify aromatase inhibitors - cell viability counter screen (AID 743084);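 also: cells stimulated with testosterone during compound exposure; nearly all actives have a fitted effect of over 55% in size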
# [6] = biological target: Aryl hydrocarbon receptor (Homo sapiens) (UniProt P35869); experiment: qHTS assay to identify small molecule that activate the aryl hydrocarbon receptor (AhR) signaling pathway (AID 743085); also: nearly all actives have a fitted effect of over 15% in size; also: potency is read from the fitted curve at half-maximal effect;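 as to activation: HG2L7.5c1 human HepG2 liver cells with stably integrated DRE-driven firefly reporter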
# Chain of Aryl hydrocarbon receptor (Homo sapiens) (P35869 whole entry, looked up): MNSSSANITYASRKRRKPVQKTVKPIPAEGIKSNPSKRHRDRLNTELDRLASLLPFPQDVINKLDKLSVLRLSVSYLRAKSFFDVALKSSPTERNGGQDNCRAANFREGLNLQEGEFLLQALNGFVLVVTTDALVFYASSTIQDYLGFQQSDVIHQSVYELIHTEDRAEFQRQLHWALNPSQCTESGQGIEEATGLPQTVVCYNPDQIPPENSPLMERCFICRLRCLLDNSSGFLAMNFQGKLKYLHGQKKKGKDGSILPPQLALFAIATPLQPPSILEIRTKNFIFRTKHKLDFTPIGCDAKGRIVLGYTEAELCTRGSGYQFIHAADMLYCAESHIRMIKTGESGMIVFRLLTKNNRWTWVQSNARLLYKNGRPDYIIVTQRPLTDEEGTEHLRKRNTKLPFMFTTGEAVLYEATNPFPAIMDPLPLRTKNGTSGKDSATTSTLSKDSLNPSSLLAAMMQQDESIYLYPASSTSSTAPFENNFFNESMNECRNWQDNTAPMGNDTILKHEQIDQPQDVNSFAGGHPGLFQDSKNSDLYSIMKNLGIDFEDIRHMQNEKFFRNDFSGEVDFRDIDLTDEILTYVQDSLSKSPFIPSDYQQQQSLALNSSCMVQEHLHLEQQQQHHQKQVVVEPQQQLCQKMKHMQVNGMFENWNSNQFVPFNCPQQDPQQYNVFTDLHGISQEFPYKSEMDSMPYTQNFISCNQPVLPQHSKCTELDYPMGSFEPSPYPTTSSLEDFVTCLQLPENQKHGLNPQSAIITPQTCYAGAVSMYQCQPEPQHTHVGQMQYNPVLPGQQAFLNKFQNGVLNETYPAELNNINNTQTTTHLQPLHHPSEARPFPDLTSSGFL
# How it was run: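 A multiplexed format paired cell viability (CellTiter-Fluor fluorescence) with AhR-dependent luciferase output (ONE-Glo luminescence) in the same wells of HepG2 DRE-luc cells after 24 h compound exposure at 37C.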
# [7] = qHTS assay to identify small molecule that activate the aryl hydrocarbon receptor (AhR) signaling pathway - cell viability counter screen (AID 743086);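 also: HepG2 liver cells carrying the AhR DRE luciferase reporter; nearly all actives have a fitted effect of over 45% in size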
# How it was run: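 HepG2-AhR-luc (HG2L7.5c1) cells, 4000/well, were preincubated 5 h at 37C, exposed to compound in qHTS format for 24 hr at 37C, then given CellTiter-Fluor for 30 min; viability was read as fluorescence in the reporter wells.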
# [8] = biological target: Peroxisome proliferator-activated receptor gamma (Homo sapiens) (UniProt P37231); experiment: qHTS assay to identify small molecule agonists of the peroxisome proliferator-activated receptor gamma (PPARg) signaling pathway (AID 743094; active = well fitted activation curve with a large enough effect in the signal ratio in the repeat runs, not every such curve was filed as active; the % refers to the signal ratio)
# Chain of Peroxisome proliferator-activated receptor gamma (Homo sapiens) (P37231 whole entry, looked up): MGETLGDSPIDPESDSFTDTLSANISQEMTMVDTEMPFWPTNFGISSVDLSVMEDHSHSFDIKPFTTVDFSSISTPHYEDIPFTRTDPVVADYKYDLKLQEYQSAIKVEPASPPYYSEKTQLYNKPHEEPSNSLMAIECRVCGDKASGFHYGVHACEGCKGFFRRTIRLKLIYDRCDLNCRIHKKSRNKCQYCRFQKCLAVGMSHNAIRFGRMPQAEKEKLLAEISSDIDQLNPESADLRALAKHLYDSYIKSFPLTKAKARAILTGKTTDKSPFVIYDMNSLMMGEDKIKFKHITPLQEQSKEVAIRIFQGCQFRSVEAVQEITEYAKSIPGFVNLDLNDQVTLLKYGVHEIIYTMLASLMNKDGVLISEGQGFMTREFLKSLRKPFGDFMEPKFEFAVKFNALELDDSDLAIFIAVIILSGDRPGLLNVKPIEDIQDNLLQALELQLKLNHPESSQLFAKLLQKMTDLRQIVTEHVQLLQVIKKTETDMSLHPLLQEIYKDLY
# How it was run: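 GeneBLAzer PPARg UAS-bla HEK293H cells carrying a stably integrated beta-lactamase reporter were pre-incubated 5 h at 37C, then exposed to compounds in DMSO for 17 h at 37C; LiveBLAzer B/G FRET substrate was added for 1 h at room temperature and fluorescence read.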
# [9] = qHTS assay to identify small molecule antagonists of the peroxisome proliferator-activated receptor gamma (PPARg) signaling pathway - cell viability counter screen (AID 743194); also: nearly all actives have a fitted effect of over 55% in size
# How it was run: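 PPARg-UAS-bla HEK293H cells were plated, rested 5 h at 37 C, then treated with compounds plus rosiglitazone (50 nM final) for 17 h at 37 C; viability was then read by CellTiter-Glo luminescence after 30 min at room temperature.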
# [10] = qHTS assay for small molecule agonists of the antioxidant response element (ARE) signaling pathway - cell viability counter screen (AID 743203; calls by dose curve; also: nearly all actives have a fitted effect of over 55% in size)
# How it was run: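 CellSensor ARE-bla HepG2 cells, 2,000 per well, rested 5 hrs at 37C/5% CO2, then exposed to compound in DMSO for 16 hrs; viability read as CellTiter-Glo luminescence after 30 min at room temperature, in the reporter wells.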
# [11] = qHTS assay for small molecule activators of the heat shock response signaling pathway - cell viability counter screen (AID 743209); also: nearly all actives have a fitted effect of over 50% in size; also: potency is read from the fitted curve at half-maximal effect
# How it was run: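 CellSensor HSE-bla HeLa cells, plated overnight at 37 C/5% CO2, were exposed to compounds in DMSO for 5 h at 37 C. Viability was then read in the same wells by CellTiter-Glo luminescence after 30 min at room temperature.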
# [12] = qHTS assay for small molecule activators of the heat shock response signaling pathway (AID 743210; active = well fitted activation curve with a large enough effect in the signal ratio in the repeat runs, with a control signal flat, not every such curve was filed as active; the % refers to the signal ratio; also: potency is read from the fitted curve at half-maximal effect;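 as to activation: HeLa cells with beta-lactamase reporter driven by heat shock elements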)
# How it was run: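 Reporter gene assay: HeLa cells stably bearing an HSE-bla construct, compound treatment 5 h at 37 C, LiveBLAzer substrate 2.5 h at RT, fluorescence intensity.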
# [13] = biological target: Estrogen receptor (Homo sapiens) (UniProt P03372); experiment: qHTS assay to identify small molecule antagonists of the estrogen receptor alpha (ER-alpha) signaling pathway (AID 743069; active = well fitted curve in the direction sought with a large enough effect in the signal ratio in the repeat runs, not every such curve was filed as active; the % refers to the signal ratio)
# Chain of Estrogen receptor (Homo sapiens) (P03372 whole entry, looked up): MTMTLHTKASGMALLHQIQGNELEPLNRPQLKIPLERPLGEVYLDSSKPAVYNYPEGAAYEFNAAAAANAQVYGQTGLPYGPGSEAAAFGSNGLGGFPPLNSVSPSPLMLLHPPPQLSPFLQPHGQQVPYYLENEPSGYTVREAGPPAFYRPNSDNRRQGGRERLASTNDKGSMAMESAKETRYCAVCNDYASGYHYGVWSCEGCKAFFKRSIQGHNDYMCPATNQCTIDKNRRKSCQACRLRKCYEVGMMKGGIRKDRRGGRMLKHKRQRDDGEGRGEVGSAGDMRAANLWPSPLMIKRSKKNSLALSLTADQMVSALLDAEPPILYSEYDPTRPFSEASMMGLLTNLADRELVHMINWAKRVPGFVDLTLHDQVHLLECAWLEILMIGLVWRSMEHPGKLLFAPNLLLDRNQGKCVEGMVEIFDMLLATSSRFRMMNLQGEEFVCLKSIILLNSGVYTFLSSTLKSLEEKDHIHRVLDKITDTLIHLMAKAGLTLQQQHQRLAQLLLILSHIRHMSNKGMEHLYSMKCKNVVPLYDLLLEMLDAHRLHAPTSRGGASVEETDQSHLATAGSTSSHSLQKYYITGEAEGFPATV
# How it was run: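 Estradiol-stimulated ER-alpha-UAS-bla HEK293 cells, 18 hr compound exposure at 37C. LiveBLAzer B/G substrate, 2 hr RT, fluorescence read.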
# [14] = biological target: Estrogen receptor (Homo sapiens) (UniProt P03372); experiment: qHTS assay to identify small molecule agonists of the estrogen receptor alpha (ER-alpha) signaling pathway (AID 743075; calls by dose curve;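 also: HEK293 GripTite cells with ER-alpha and UAS-driven beta-lactamase reporter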)
# [15] = biological target: Estrogen receptor (Homo sapiens) (UniProt P03372); experiment: qHTS assay to identify small molecule agonists of the estrogen receptor alpha (ER-alpha) signaling pathway using the BG1 cell line (AID 743079); conditions: BG1Luc4E2 cells, ERE-luciferase agonist, 22 h; activation: at 70.3 µM (top of the series); also: nearly all actives have a fitted effect of over 20% in size
# [16] = qHTS assay to identify small molecule antagonists of the estrogen receptor alpha (ER-alpha) signaling pathway using the BG1 cell line (AID 743080; calls by dose curve;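 also: BG1 cells stimulated with 17beta-estradiol alongside compound; nearly all actives have a fitted effect of over 25% in size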; also: potency is read from the fitted curve at half-maximal effect)
# How it was run: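 BG1-Luc-4E2 cells (endogenous full-length ER-alpha, 4xERE luciferase) hormone-starved 5 days in charcoal-stripped FBS, plated 4,000/well for 24 h, then compound plus 17beta-estradiol for 21.5 h at 37 C; ONE-Glo luminescence read.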
# [17] = biological target: Peroxisome proliferator-activated receptor gamma (Homo sapiens) (UniProt P37231); experiment: qHTS assay to identify small molecule antagonists of the peroxisome proliferator-activated receptor gamma (PPARg) signaling pathway (AID 743191; calls by dose curve; also: nearly all actives have a fitted effect of over 30% in size; also: potency is read from the fitted curve at half-maximal effect)
# How it was run: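 GeneBLAzer PPARg UAS-bla HEK293H cells carrying a UAS-driven beta-lactamase reporter were plated at 3000 cells/well, preincubated 5 h at 37C, then given compound for 17 h at 37C; LiveBLAzer B/G FRET substrate was read after 1 h at room temperature.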
# [18] = qHTS assay for small molecule agonists of the antioxidant response element (ARE) signaling pathway (AID 743202; active = well fitted activation curve with a large enough effect in the signal ratio in the repeat runs, not every such curve was filed as active; the % refers to the signal ratio; also: potency is read from the fitted curve at half-maximal effect)
# How it was run: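 Compounds delivered in DMSO to ARE-bla HepG2 cells (2,000 cells/well, pre-incubated 5 h) and left 16 h at 37 C. LiveBLAzer B/G FRET substrate then added for 2 h at RT before fluorescence reading.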
SMILES,Potency [1],outcome [2],Potency [3],Potency [4],Potency (Aromatase (Homo sapiens)),Potency [5],Potency [6],Potency [7],Potency [8],Potency [9],Potency [10],Potency [11],Potency [12],Potency [13],Potency [14],Potency [15],Potency [16],Potency [17],Potency [18]
CN(C(=O)C(Cl)Cl)c1ccc(OC(=O)c2ccco2)cc1,inactive,inactive,inactive,inactive,inactive,inactive,inactive,inactive,inactive,inactive,inactive,inactive,inactive,–,–,–,–,–,–
CCCCCCCCCCCCCCC[C@H](O)[C@@H](N)CO,–,inactive,inactive,inactive,inactive,inactive,inactive,inactive,inactive,inactive,inactive,–,inactive,inactive,inactive,inactive,inactive,inactive,–
CCCCN(CCCC)C(=S)SSC(=S)N(CCCC)CCCC,inactive,–,–,inactive,inactive,inactive,inactive,inactive,–,inactive,inactive,inactive,1.37 µM (active),inactive,inactive,inactive,–,24.3 µM (active),–
O=C(O)c1c(O)c(-c2ccccc2)nc2ccccc12,–,–,–,–,–,–,–,–,–,inactive,inactive,inactive,inactive,–,–,–,–,–,inactive
CCOC(=O)C(C)Oc1ccc(Oc2nc3ccc(Cl)cc3o2)cc1 (stereo not given),inactive,inactive,inactive,inactive,inactive,inactive,–,inactive,inactive,inactive,inactive,inactive,inactive,–,–,–,–,–,–
CC(=O)OCC(=O)[C@@]12OC(C)(C)O[C@@H]1C[C@H]1[C@@H]3C[C@H](F)C4=CC(=O)C=C[C@]4(C)[C@@]3(F)[C@@H](O)C[C@@]12C,–,–,inactive,inactive,inactive,inactive,inactive,inactive,inactive,inactive,inactive,inactive,inactive,–,–,–,–,–,inactive
O=C(O)c1ccccc1NCCc1ccccc1,–,–,–,–,–,–,–,–,–,inactive,inactive,–,inactive,–,–,–,–,–,–
CN1Cc2cc(C(=O)N3CCC(C4CCNCC4)CC3)ccc2N[C@@H](CC(=O)O)C1=O,–,–,–,–,–,–,–,–,–,inactive,inactive,–,inactive,–,–,–,–,inactive,–
OC(CCCN1CCCCC1)(c1ccccc1)c1ccccc1,–,inactive,–,–,inactive,inactive,inactive,inactive,inactive,inactive,inactive,–,inactive,inactive,inactive,inactive,inactive,inactive,inactive
CC(=O)Oc1ccc(C(=C2CCCCC2)c2ccc(OC(C)=O)cc2)cc1,–,–,inactive,inactive,inactive,inactive,inactive,inactive,–,inactive,inactive,inactive,26.6 µM (active),inactive,inactive,inactive,inactive,–,29.8 µM (active)
N#C/C(=C1\SCC(c2ccccc2Cl)S1)n1ccnc1 (stereo not given),–,–,inactive,inactive,3.35 µM (active),inactive,7.5 µM (active),inactive,inactive,inactive,inactive,inactive,–,–,–,–,–,–,inactive
Nc1c(I)cc(I)c(C(=O)N(CCC(=O)O)c2ccccc2)c1I,–,–,–,–,–,–,–,–,–,inactive,inactive,inactive,inactive,–,–,–,–,–,inactive
CO/N=C1\CN(c2nc3c(cc2F)c(=O)c(C(=O)O)cn3C2CC2)CC1CN (stereo not given),–,–,inactive,inactive,inactive,inactive,inactive,inactive,inactive,inactive,inactive,inactive,inactive,inactive,inactive,inactive,–,–,–
Cc1oncc1C(=O)Nc1ccc(C(F)(F)F)cc1,–,–,inactive,inactive,inactive,inactive,1.14 µM (active) and 21.7 µM (active),inactive,inactive,inactive,inactive,inactive,inactive,inactive,inactive,inactive,–,inactive,30.6 µM (active)
NC(=O)Cn1c(=O)cc(CCN2CCN(c3nccc4sccc34)CC2)c2ccc(F)cc21,–,–,inactive,inactive,inactive,inactive,inactive,–,inactive,inactive,inactive,–,inactive,–,inactive,–,inactive,–,inactive
CCCCCCCC/C=C\CCCCCCCC(=O)OC(CO)CO,inactive,inactive,inactive,inactive,inactive,inactive,inactive,inactive,inactive,inactive,inactive,43.6 µM (active),–,–,–,–,–,–,–
COC(=O)c1cc(Cl)ccc1NS(=O)(=O)C(F)(F)F,–,–,–,–,–,–,–,–,–,inactive,inactive,inactive,inactive,–,–,–,–,inactive,inactive
Cn1c(=O)c2c(ncn2CC(=O)O)n(C)c1=O,–,–,–,–,–,–,–,–,–,inactive,inactive,inactive,–,–,–,–,–,inactive,inactive
CCCCCCOC(=O)C(C)C,inactive,inactive,inactive,inactive,inactive,inactive,inactive,inactive,inactive,inactive,inactive,–,inactive,–,–,–,–,–,inactive
C[C@@H]1C[C@H]2[C@@H]3CCC4=CC(=O)C=C[C@]4(C)[C@@]3(F)[C@@H](O)C[C@]2(C)[C@@]1(O)C(=O)CO,–,inactive,inactive,inactive,inactive,inactive,inactive,inactive,–,inactive,inactive,inactive,inactive,–,–,–,–,–,inactive
CCc1c2c(nc3ccc(OC(=O)N4CCC(N5CCCCC5)CC4)cc13)-c1cc3c(c(=O)n1C2)COC(=O)[C@]3(O)CC,23.7 µM (active),inactive,–,inactive,inactive,–,inactive,inactive,–,inactive,inactive,inactive,inactive,–,inactive,–,11.9 µM (active),–,–
C/C(=N/NC(=O)c1ccncc1)C(=O)O,–,–,–,–,–,–,–,–,–,–,inactive,inactive,inactive,–,–,–,–,inactive,inactive
N#C/C(=C1/SC[C@@H](c2ccc(Cl)cc2Cl)S1)n1ccnc1,21.1 µM (active) and 13.3 µM (active),inactive,inactive,inactive,–,–,–,inactive,–,inactive,–,inactive,inactive,–,–,–,–,–,–
